Results published in PubChem BioAssay.
Values without a mark were called inactive. The source made the active and inactive calls. Cut-off read from the data, not from the text of the source, unless noted: active = inhibition above about 25%; inactive = the rest.

Columns and labels:
[1] = target: Nuclear receptor coactivator 3 (Homo sapiens) (UniProt Q9Y6Q9); assay: SRC3 coactivator transcriptional activity inhibitors, confirmation, cell-based, luminescence, quadruplicate (AID 588792;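 active = mean inhibition over 43.08%, the solvent-only control mean plus 3 SD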;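 note: 0% = DMSO treated cells and 100% = gossypol at 36 µM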); conditions: HEK293 GAL4-SRC3 luciferase reporter, at 3.6 µM, active compounds read high
Chain of Nuclear receptor coactivator 3 (Homo sapiens) (Q9Y6Q9 whole entry, looked up, the tested form may be a part): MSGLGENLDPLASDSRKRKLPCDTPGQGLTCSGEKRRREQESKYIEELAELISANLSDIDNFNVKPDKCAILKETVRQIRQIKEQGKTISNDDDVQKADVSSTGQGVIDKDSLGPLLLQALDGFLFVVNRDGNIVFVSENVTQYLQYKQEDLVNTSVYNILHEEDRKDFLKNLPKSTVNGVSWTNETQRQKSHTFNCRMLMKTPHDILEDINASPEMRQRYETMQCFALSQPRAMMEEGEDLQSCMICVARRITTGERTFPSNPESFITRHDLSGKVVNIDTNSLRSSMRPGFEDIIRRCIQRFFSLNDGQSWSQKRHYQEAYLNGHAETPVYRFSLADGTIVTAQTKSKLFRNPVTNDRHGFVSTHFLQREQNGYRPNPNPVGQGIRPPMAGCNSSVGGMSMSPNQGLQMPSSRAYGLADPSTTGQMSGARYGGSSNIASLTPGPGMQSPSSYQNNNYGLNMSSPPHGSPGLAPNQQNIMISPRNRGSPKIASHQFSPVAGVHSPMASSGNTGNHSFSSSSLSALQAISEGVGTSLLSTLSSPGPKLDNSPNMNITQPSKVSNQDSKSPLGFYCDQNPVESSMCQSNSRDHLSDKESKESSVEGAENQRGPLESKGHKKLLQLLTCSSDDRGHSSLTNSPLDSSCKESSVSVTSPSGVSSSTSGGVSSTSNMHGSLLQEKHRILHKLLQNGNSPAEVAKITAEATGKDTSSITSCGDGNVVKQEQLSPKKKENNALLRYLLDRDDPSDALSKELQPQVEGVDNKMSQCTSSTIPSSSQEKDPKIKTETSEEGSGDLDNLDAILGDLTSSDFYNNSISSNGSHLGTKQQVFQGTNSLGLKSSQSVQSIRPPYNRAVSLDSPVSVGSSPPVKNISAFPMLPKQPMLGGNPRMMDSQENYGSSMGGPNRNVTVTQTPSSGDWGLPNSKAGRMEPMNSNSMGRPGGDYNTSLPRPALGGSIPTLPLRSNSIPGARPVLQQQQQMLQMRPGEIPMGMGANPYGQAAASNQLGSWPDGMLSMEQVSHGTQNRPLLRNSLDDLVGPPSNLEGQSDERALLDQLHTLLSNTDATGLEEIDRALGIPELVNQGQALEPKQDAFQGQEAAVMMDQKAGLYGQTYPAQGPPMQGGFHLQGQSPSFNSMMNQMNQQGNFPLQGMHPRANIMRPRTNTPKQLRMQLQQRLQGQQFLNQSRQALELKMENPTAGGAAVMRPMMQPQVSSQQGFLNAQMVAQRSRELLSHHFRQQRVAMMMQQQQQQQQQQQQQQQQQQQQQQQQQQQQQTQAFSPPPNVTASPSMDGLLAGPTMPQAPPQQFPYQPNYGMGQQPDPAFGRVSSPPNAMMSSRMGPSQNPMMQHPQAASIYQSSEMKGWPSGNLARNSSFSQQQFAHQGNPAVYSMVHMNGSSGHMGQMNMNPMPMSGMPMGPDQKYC

[2] = test system: transactivating tegument protein VP16 (Human herpesvirus 1), Gal4-VP16 luciferase reporter; assay: VP16 transactivation inhibitors, counter-screen for SRC3 inhibitor project, cell-based, luminescence, high throughput (AID 588794; in the data active = inhibition above about 30%); conditions: mammalian cells, VP16-driven luciferase reporter luminescence; at 3.6 µM; active compounds read high
[3] = target: Nuclear receptor coactivator 1 (Homo sapiens) (UniProt Q15788); assay: SRC1 coactivator transcriptional activity inhibitors, confirmation, cell-based, luminescence, quadruplicate (AID 588820;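 active = mean inhibition above 46.68%, the untreated control wells mean plus 3 SD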;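 note: 0% = DMSO wells and 100% = gossypol 36 µM treated wells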); conditions: HEK293 GAL4-SRC1 luciferase reporter, at 3.6 µM, active compounds read high
Chain of Nuclear receptor coactivator 1 (Homo sapiens) (Q15788 whole entry, looked up, the tested form may be a part): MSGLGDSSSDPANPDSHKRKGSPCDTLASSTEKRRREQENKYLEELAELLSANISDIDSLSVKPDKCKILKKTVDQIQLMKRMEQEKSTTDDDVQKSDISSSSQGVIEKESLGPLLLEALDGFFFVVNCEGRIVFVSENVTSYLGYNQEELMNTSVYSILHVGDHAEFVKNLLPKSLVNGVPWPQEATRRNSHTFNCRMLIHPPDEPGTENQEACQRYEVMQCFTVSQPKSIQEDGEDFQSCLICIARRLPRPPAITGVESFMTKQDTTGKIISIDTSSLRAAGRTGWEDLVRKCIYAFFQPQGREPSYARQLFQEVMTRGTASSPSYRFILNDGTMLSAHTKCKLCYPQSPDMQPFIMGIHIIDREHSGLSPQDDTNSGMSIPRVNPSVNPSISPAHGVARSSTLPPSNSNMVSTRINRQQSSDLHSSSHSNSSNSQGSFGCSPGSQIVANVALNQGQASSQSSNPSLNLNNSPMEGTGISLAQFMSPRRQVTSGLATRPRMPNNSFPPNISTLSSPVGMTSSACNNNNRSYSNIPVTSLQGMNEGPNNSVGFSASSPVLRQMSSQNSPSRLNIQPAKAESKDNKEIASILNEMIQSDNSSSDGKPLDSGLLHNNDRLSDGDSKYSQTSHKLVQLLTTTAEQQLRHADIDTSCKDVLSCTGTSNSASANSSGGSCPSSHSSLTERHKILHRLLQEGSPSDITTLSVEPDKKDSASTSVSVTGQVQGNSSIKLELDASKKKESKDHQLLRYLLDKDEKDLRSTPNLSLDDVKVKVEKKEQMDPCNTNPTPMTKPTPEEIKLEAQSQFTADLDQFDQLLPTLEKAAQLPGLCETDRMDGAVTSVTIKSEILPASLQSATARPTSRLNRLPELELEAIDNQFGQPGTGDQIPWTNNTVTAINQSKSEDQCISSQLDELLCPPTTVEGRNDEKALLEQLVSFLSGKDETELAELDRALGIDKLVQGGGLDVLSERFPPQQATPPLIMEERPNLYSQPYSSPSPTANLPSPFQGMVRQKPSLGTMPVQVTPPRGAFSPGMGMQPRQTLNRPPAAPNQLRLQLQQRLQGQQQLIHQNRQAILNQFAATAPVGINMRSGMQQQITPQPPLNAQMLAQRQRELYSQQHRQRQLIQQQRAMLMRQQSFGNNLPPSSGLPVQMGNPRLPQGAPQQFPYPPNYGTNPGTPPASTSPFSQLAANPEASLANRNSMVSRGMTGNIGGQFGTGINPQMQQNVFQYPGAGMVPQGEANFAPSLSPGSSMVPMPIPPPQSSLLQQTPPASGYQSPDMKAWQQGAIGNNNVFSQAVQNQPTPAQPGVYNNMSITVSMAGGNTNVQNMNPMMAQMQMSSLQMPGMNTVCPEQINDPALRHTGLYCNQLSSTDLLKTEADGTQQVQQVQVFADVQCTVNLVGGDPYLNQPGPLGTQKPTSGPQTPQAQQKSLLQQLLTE

[4] = VP16 transactivation inhibitors, counter-screen for SRC1 inhibitor project, cell-based, luminescence, high throughput (AID 588824); conditions: cell-based VP16 transactivation luciferase luminescence; at 3.6 µM; active compounds read high

| Structure (SMILES) | inhibition [1] | inhibition [2] | inhibition [3] | inhibition [4] |
| --- | --- | --- | --- | --- |
| O=[N+]([O-])c1cccc(C=NNc2ccc3ccccc3n2)c1O | -4.77% | -23.2% | -90.4% | -49.2% |
| Cc1ccc(NC(=O)NC2CC(=O)N(c3ccc4c(c3)OCCO4)C2)cc1C (stereo not given) | 41.9% | 33.8% (active) | 46% | 20.9% |
| O=C(Nc1ccc(N2CCN(C(=O)c3ccccc3F)CC2)cc1)c1cncc(Br)c1 | 64.7% (active) | 37.8% (active) | 34.5% | 48% (active) |
| O=C(NNc1ccccc1)C(=O)NNc1ccccc1 | 25.6% | 49.3% (active) | 8.21% | 48.9% (active) |
| Cc1ccc2occ(/C=N/NC(=O)c3ccncc3)c(=O)c2c1 | 21.2% | 15.1% | 20.3% | 14.4% |
| Fc1ccc(CSc2nnc(-c3ccncc3)o2)cc1 | 53.9% (active) | 22.7% | 29.9% | 19.3% |
| O=C(Nc1nc(-c2ccc(S(=O)(=O)N3CCCC3)cc2)cs1)C1COc2ccccc2O1 (stereo not given) | 7.31% | -0.16% | -8.23% | -2.78% |
| C/C(=N\NC(=O)c1nnn(-c2nonc2N)c1-c1ccccc1)c1ccccc1O | 49.2% (active) | 44.6% (active) | 60.8% (active) | 40.6% (active) |
| CCN(CC)CCC(=O)Nc1cccc2c1C(=O)c1ccccc1C2=O | -12.3% | 21.1% | 8.87% | 25.7% (active) |
| CC(=O)c1c(C)n(-c2ccccc2)c2ccc(O)cc12 | 50.6% (active) | 41.6% (active) | 44.7% | 37.9% (active) |
| Nc1nc(=O)n(C2CC(O)C(CO)O2)cc1F (stereo not given) | 58.5% (active) | 37.5% (active) | 57.2% (active) | 40.9% (active) |
| Cc1ccc(S(=O)(=O)N2CCOCC2)cc1NC(=O)CN1CCN(c2ccc(O)cc2)CC1 | 12.4% | -1.58% | -6.12% | 11.1% |
| COc1ccc(-n2c(=S)[nH]c3cc(C(=O)Nc4ccc(F)cc4)ccc3c2=O)c(OC)c1 | 19.7% | 40.8% (active) | 26.5% | 44.6% (active) |
| N#CC(c1ccc(Cl)cc1)c1ccc2c(C(F)(F)F)cc(C(F)(F)F)nc2n1 (stereo not given) | 62% (active) | 85.7% (active) | 32% | 83.3% (active) |
| OC1c2cc(Br)ccc2N=C2CCCN21 (stereo not given) | 44.3% (active) | 37.3% (active) | 37% | 30.1% (active) |
| NNC(=O)C(=O)Nc1ccc(O)cc1 | 2.12% | 8.64% | -20.1% | -2.23% |
| O=S(=O)(/C(=C\c1ccc(C(F)(F)F)cc1)c1nc2ccccc2[nH]1)c1ccccc1 | 69.8% (active) | 25.6% | -29.1% | 42.4% (active) |
| Cc1nc2c(o1)C(=O)c1ccccc1C2=Nc1ccccc1 | 78.5% (active) | 94.3% (active) | 61.8% (active) | 79.1% (active) |
| CCC(=O)Nc1cc2nn(-c3ccc(C)cc3)nc2cc1C | -6% | -33.2% | -102% | -68% |
| Cc1c2ccncc2cc2c1[nH]c1ccccc12 | 48.7% (active) | 33.5% (active) | 48.4% (active) | 19.9% |
| COC(=O)c1ccc2nc(NC(=O)C(C)(C)C)sc2c1 | -14.6% | -16.8% | -142% | -60.1% |
| NC(=O)c1cc(Sc2ccccc2)nc2ccccc12 | 38% | 16.6% | 34.4% | 16% |
| O=[N+]([O-])c1ccc(O)c(/C=N/Nc2ccc(Cl)nn2)c1 | 87.2% (active) | 83.6% (active) | 73.1% (active) | 82.2% (active) |
| Cc1sc2ncnc(N3CCC(C(=O)Nc4ccccc4C(C)(C)C)CC3)c2c1C | 35.8% | 27.6% | 41.9% | 29.7% (active) |
| CCOc1ccc(-n2c(C)c(C(C)=O)c3cc(O)ccc32)cc1 | 59.7% (active) | 51.2% (active) | 60.8% (active) | 48.2% (active) |
